Source: article PMC9911399, “Two distinct binding modes provide the RNA-binding protein RbFox with extraordinary sequence specificity”
Positions count from the first letter of the chain named. The full ranking holds about 16,000 sequences; the median of “ka relative to ugcaugu” is about 0.0091, and the highest 2% start at about 0.032. Many of the other results were omitted from the sample, so the highest values are more common in it than they were.

T1: RBFOX1 RRM (Homo sapiens, UniProt Q9NWB1 109-208)
T1 sequence: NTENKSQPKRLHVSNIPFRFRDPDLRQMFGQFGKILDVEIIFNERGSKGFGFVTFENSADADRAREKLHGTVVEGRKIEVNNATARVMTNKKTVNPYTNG

B1: GCCACGU (DNA:RNA)
RNA: GGGAGACCGGAAUUCAGAUUGUCCGCCACGUUUAAAUCCCGUCGUAGCCACCA
DNA 1: CAATCTGAATTCCGGTCTCCC
DNA 2: TGGTGGCTACGACGGGATT
B2: CGCACGG (DNA:RNA)
RNA: B1 RNA with G25C, C26G, U31G
DNA 1: CAATCTGAATTCCGGTCTCCC
DNA 2: TGGTGGCTACGACGGGATT
B3: CAGCACG (DNA:RNA)
RNA: GGGAGACCGGAAUUCAGAUUGUCCCAGCACGUUAAAUCCCGUCGUAGCCACCA
DNA 1: CAATCTGAATTCCGGTCTCCC
DNA 2: TGGTGGCTACGACGGGATT
B4: ACGUUUU (DNA:RNA)
RNA: B1 RNA with G25A, C27G, A28U, C29U, G30U
DNA 1: CAATCTGAATTCCGGTCTCCC
DNA 2: TGGTGGCTACGACGGGATT
B5: AGCACGU (DNA:RNA)
RNA: B1 RNA with G25A, C26G
DNA 1: CAATCTGAATTCCGGTCTCCC
DNA 2: TGGTGGCTACGACGGGATT
B6: GCACGGU (DNA:RNA)
RNA: B1 RNA with C27A, A28C, C29G
DNA 1: CAATCTGAATTCCGGTCTCCC
DNA 2: TGGTGGCTACGACGGGATT
B7: CGCACGU (DNA:RNA)
RNA: B1 RNA with G25C, C26G
DNA 1: CAATCTGAATTCCGGTCTCCC
DNA 2: TGGTGGCTACGACGGGATT
B8: GCACCGU (DNA:RNA)
RNA: B1 RNA with C27A, A28C
DNA 1: CAATCTGAATTCCGGTCTCCC
DNA 2: TGGTGGCTACGACGGGATT
B9: AGCACCG (DNA:RNA)
RNA: B1 RNA with G25A, C26G, G30C, U31G
DNA 1: CAATCTGAATTCCGGTCTCCC
DNA 2: TGGTGGCTACGACGGGATT
B10: CACGUUU (DNA:RNA)
RNA: B3 RNA with G27C, C28G, A29U, C30U, G31U
DNA 1: CAATCTGAATTCCGGTCTCCC
DNA 2: TGGTGGCTACGACGGGATT
B11: GCACGUU (DNA:RNA)
RNA: B1 RNA with C27A, A28C, C29G, G30U
DNA 1: CAATCTGAATTCCGGTCTCCC
DNA 2: TGGTGGCTACGACGGGATT
B12: GCACCGG (DNA:RNA)
RNA: B1 RNA with C27A, A28C, U31G
DNA 1: CAATCTGAATTCCGGTCTCCC
DNA 2: TGGTGGCTACGACGGGATT
B13: GGCUAAG (DNA:RNA)
RNA: B3 RNA with C25G, A26G, G27C, C28U, C30A
DNA 1: CAATCTGAATTCCGGTCTCCC
DNA 2: TGGTGGCTACGACGGGATT
B14: CUCGGCA (DNA:RNA)
RNA: B3 RNA with A26U, G27C, C28G, A29G, G31A
DNA 1: CAATCTGAATTCCGGTCTCCC
DNA 2: TGGTGGCTACGACGGGATT
B15: AACGACU (DNA:RNA)
RNA: B3 RNA with C25A, G27C, C28G, G31U
DNA 1: CAATCTGAATTCCGGTCTCCC
DNA 2: TGGTGGCTACGACGGGATT
B16: AUAAAAA (DNA:RNA)
RNA: B3 RNA with C25A, A26U, G27A, C28A, C30A, G31A
DNA 1: CAATCTGAATTCCGGTCTCCC
DNA 2: TGGTGGCTACGACGGGATT
B17: UUAUCUG (DNA:RNA)
RNA: B3 RNA with C25U, A26U, G27A, C28U, A29C, C30U
DNA 1: CAATCTGAATTCCGGTCTCCC
DNA 2: TGGTGGCTACGACGGGATT
B18: AAGCACC (DNA:RNA)
RNA: B3 RNA with C25A, G31C
DNA 1: CAATCTGAATTCCGGTCTCCC
DNA 2: TGGTGGCTACGACGGGATT
B19: AAGCACG (DNA:RNA)
RNA: B3 RNA with C25A
DNA 1: CAATCTGAATTCCGGTCTCCC
DNA 2: TGGTGGCTACGACGGGATT
B20: AAGCCCG (DNA:RNA)
RNA: B3 RNA with C25A, A29C
DNA 1: CAATCTGAATTCCGGTCTCCC
DNA 2: TGGTGGCTACGACGGGATT
B21: AAAACAC (DNA:RNA)
RNA: B1 RNA with G25A, C26A, C27A, G30A, U31C
DNA 1: CAATCTGAATTCCGGTCTCCC
DNA 2: TGGTGGCTACGACGGGATT
B22: CAUCUUU (DNA:RNA)
RNA: B3 RNA with G27U, A29U, C30U, G31U
DNA 1: CAATCTGAATTCCGGTCTCCC
DNA 2: TGGTGGCTACGACGGGATT
B23: CUGUGCC (DNA:RNA)
RNA: B3 RNA with A26U, C28U, A29G, G31C
DNA 1: CAATCTGAATTCCGGTCTCCC
DNA 2: TGGTGGCTACGACGGGATT
B24: CUGCCUG (DNA:RNA)
RNA: B3 RNA with A26U, A29C, C30U
DNA 1: CAATCTGAATTCCGGTCTCCC
DNA 2: TGGTGGCTACGACGGGATT
B25: UGCCCUG (DNA:RNA)
RNA: B3 RNA with C25U, A26G, G27C, A29C, C30U
DNA 1: CAATCTGAATTCCGGTCTCCC
DNA 2: TGGTGGCTACGACGGGATT
B26: UGCCGGU (DNA:RNA)
RNA: B1 RNA with G25U, C26G, A28C, C29G
DNA 1: CAATCTGAATTCCGGTCTCCC
DNA 2: TGGTGGCTACGACGGGATT
B27: UGCCUGU (DNA:RNA)
RNA: B1 RNA with G25U, C26G, A28C, C29U
DNA 1: CAATCTGAATTCCGGTCTCCC
DNA 2: TGGTGGCTACGACGGGATT
B28: UGCUGUU (DNA:RNA)
RNA: B1 RNA with G25U, C26G, A28U, C29G, G30U
DNA 1: CAATCTGAATTCCGGTCTCCC
DNA 2: TGGTGGCTACGACGGGATT
B29: CGUUCGA (DNA:RNA)
RNA: B1 RNA with G25C, C26G, C27U, A28U, U31A
DNA 1: CAATCTGAATTCCGGTCTCCC
DNA 2: TGGTGGCTACGACGGGATT
B30: AUUUAUA (DNA:RNA)
RNA: B3 RNA with C25A, A26U, G27U, C28U, C30U, G31A
DNA 1: CAATCTGAATTCCGGTCTCCC
DNA 2: TGGTGGCTACGACGGGATT
B31: AGUACGU (DNA:RNA)
RNA: B1 RNA with G25A, C26G, C27U
DNA 1: CAATCTGAATTCCGGTCTCCC
DNA 2: TGGTGGCTACGACGGGATT

biological target: T1, RBFOX1 RRM; experiment: EMSA; HiTS-Eq, 1 nM pool, 10 min; buffer printed only for the single-RNA assays: 10 mM Tris pH 7.5, 150 mM NaCl, 3.4 mM EDTA, 0.001% NP-40, 30 C; conditions: tags: His6 N-terminal (pET28a); label: 5' 32P
In short: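 Purified wild-type or mutant RbFox RRM at increasing concentrations was equilibrated with 1 nM of 5′-radiolabelled RNA carrying 7 randomized nucleotides for 10 min in 50 µL. Unbound RNA was separated by 8% native PAGE and sequenced. Relative association constants came from read-count changes of each RNA species compared with the control reaction, normalised to the cognate motif.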

In order of falling binding signal:
1. B27  0.0501 KA relative to UGCAUGU
2. B7  0.0433 KA relative to UGCAUGU
3. B11  0.043 KA relative to UGCAUGU
4. B24  0.0391 KA relative to UGCAUGU
5. B5  0.0367 KA relative to UGCAUGU
6. B19  0.0333 KA relative to UGCAUGU
7. B6  0.0324 KA relative to UGCAUGU
8. B2  0.0278 KA relative to UGCAUGU
9. B3  0.0261 KA relative to UGCAUGU
10. B28  0.0254 KA relative to UGCAUGU
11. B25  0.025 KA relative to UGCAUGU
12. B14  0.0189 KA relative to UGCAUGU
13. B29  0.0138 KA relative to UGCAUGU
14. B13  0.0134 KA relative to UGCAUGU
15. B17  0.0132 KA relative to UGCAUGU
16. B26  0.0131 KA relative to UGCAUGU
17. B8  0.0125 KA relative to UGCAUGU
18. B23  0.0119 KA relative to UGCAUGU
19. B1  0.011 KA relative to UGCAUGU
20. B20  0.00982 KA relative to UGCAUGU
21. B31  0.00915 KA relative to UGCAUGU
22. B9  0.00835 KA relative to UGCAUGU
23. B12  0.00674 KA relative to UGCAUGU
24. B10  0.00574 KA relative to UGCAUGU
25. B15  0.00509 KA relative to UGCAUGU
26. B18  0.00479 KA relative to UGCAUGU
27. B4  0.00473 KA relative to UGCAUGU
28. B22  0.00311 KA relative to UGCAUGU
29. B30  0.00157 KA relative to UGCAUGU
30. B21  0.00144 KA relative to UGCAUGU
31. B16  0.00125 KA relative to UGCAUGU
